# In the library only some 19% were active in any assay of this set; here they are far more common.
# RORgamma inh: qHTS for inhibitors of ROR gamma transcriptional activity; Potency, µM (titrated, usually from 53.6 µM), without a hit: top-dose activity change, negative = inhibition, hits mostly inhibitors; hit rate 5.4% among 310,000; Nuclear receptor ROR-gamma (Mus musculus), P51450; Drosophila S2 Gal4-RORgamma UAS-luciferase reporter, 20 h; AID 2551, 2010; also: nearly all actives have a fitted effect of over 60% in size
# Target sequence (P51450 whole entry, looked up, the tested form may be a part): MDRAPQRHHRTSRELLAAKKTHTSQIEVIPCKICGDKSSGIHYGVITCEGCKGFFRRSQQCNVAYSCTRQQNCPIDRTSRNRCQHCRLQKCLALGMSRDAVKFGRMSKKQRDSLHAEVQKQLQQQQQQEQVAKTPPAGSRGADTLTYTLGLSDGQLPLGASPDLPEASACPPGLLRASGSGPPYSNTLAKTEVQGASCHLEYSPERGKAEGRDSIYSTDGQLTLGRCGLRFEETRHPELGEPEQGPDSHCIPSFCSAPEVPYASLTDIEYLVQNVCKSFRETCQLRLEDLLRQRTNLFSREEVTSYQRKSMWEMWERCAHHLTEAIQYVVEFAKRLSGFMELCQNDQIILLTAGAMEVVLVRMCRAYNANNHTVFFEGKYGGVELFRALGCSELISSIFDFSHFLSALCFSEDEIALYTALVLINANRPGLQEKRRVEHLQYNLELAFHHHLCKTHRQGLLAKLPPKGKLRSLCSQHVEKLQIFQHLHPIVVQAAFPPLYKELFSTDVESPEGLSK
#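 Using a luciferase readout, inhibitors were identified by reduced reporter activity in Drosophila cells coexpressing a copper-inducible Gal4–ROR gamma fusion and UAS-driven Photinus luciferase, incubated 20 hr after 700 uM copper sulfate.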
# TDP1 block: qHTS Assay for Inhibitors of Tyrosyl-DNA Phosphodiesterase (TDP1); hit rate 0.28% among 350,000; Tyrosyl-DNA phosphodiesterase 1 (Homo sapiens), Q9NUW8; AID 485290, 2010; Potency, µM (top dose mostly 130 µM), for the others: at the highest dose activity change, negative = inhibition, hits mostly inhibitors; recombinant TDP1, AlphaScreen DNA substrate cleavage; also: nearly all actives have a fitted effect of over 40% in size
#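 Steps: enzyme plus compound, 15 min RT; add biotin/phosphotyrosine-FITC oligonucleotide (15 nM final), react 5 min; add donor/acceptor beads (10 ug/ml final), 10 min; read AlphaScreen. Tdp1 at 1 nM final.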
# DT40 TDP1 CPT: qHTS for Inhibitors of human tyrosyl-DNA phosphodiesterase 1 (TDP1): qHTS in cells in presence of CPT; chicken DT40 Tdp1-/-;hTDP1 cells + 20 nM CPT, ATP luminescence, 48 h; Potency, µM (highest dose often 46.2 µM), inactives show at the highest dose activity change, negative = growth inhibition, hits mostly inhibitors; hit rate 12% among 420,000; AID 686979, 2013; also: nearly all actives have a fitted effect of over 55% in size
#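 Chicken DT40 Tdp1-/- cells stably complemented with human TDP1 were seeded at 400 cells/well in medium containing 20 nM camptothecin, exposed to pin-transferred compounds, and grown at 37 °C for at least 48 hr. Viability was read as ATP luminescence.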
# VP16 counter: VP16 counterscreen qHTS for inhibitors of ROR gamma transcriptional activity; Drosophila S2 Gal4-VP16 UAS-luciferase, luminescence, 20 h; Potency, µM (top dose mostly 53.6 µM), inactives show at the highest dose activity, negative = inhibition, usual class: inhibitors; hit rate 3.5% among 310,000;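 also: Gal4-VP16 expression switched on by copper sulfate through the metallothionein promoter; nearly all actives have a fitted effect of over 50% in size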
# DT40 TDP1 no CPT: qHTS for Inhibitors of human tyrosyl-DNA phosphodiesterase 1 (TDP1): qHTS in cells in absence of CPT. DT40 Tdp1-/- hTDP1 cells, no CPT, ATP luminescence, 48 h. Potency, µM (doses to about 46.2 µM), without a hit: top-dose activity change, negative = growth inhibition, actives largely listed as inhibitors. hit rate 15% among 420,000; also: nearly all actives have a fitted effect of over 55% in size
#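 Chicken DT40 Tdp1-/- cells stably complemented with human TDP1 were seeded at 400 cells/well with DMSO in place of 20 nM camptothecin. After compound pinning, cells grew at least 48 hr at 37 °C; viability read by CellTiter-Glo luminescence.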
# The depositor's hits bear a star; ? = inconclusive; / = no result given; [ ] = dose if it differs, or a comment. Calls follow the shape of the dose curve; as a rule, active = well fitted curve in the direction sought with a large enough effect; inconclusive = small, poorly fitted or top-dose-only effect, or another doubt; inactive = no such curve, though single readings can be large; an effect the other way counts as inactive or inconclusive. % is scaled to controls: 0 for no effect and ±100 for the full control effect; potency is read from the fitted curve at half-maximal effect.
SMILES,RORgamma inh,TDP1 block,DT40 TDP1 CPT,VP16 counter,DT40 TDP1 no CPT
CCCCCn1c(SCC(=O)c2ccccc2)nc2cc(C(=O)NCC3CCCO3)ccc2c1=O (configuration not stated),/,/,4%,/,17%
CCCCNc1c(-c2ccc(OC)c(SC3CCCCC3)c2)nc2ccc(Cl)cn12,/,-1%,21µM*,/,23µM*
Cc1ccc(C(=O)C(C)OC(=O)c2nc(Cl)ccc2Cl)cc1 (configuration not stated),10%,6%,-1%,2%,9%
CCSC(=S)Nc1c(C)n(C)n(-c2ccccc2)c1=O,14%,8%,-28%,-2%[10 µM],-24%
CCOC(=O)Cc1cc(=O)n2[nH]c(-c3ccc(C)cc3)cc2n1,-1%,8%,-17%,-3%,-13%
COc1cc(/C=N/n2cnc3scc(-c4cccs4)c3c2=O)cc(OC)c1OC,?,4%,4.6µM*,-11%,2.9µM*
NC(=S)NN=CCn1cc([N+](=O)[O-])c(=O)[nH]c1=O,/,/,-3%,/,-23%
Cc1cc(N2CCN(c3ccccc3)CC2)nc(-c2ccccc2O)n1,3%,9%,?,2%,?
Cc1ccc2nc(Cl)c(/C=N/NC(=O)[C@H]3C[C@@H]3c3ccccc3)cc2c1,?,6%,-16%,-13%,?
Cc1cc(N2CCCCC2)n2ncc(-c3ccc(Cl)cc3)c2n1,37%,4%,13µM*,?,?
CCC(C)(C)C1CCc2[nH]nc(C(=O)NC3CCCCC3)c2C1 (configuration not stated),/,-4%,12µM*,/,?
Cc1ccc(CN2C(=O)N/C(=C/c3ccc(-c4ccc(C(=O)O)cc4)o3)C2=O)cc1,4%,22µM*,-11%,5%,20%
Cc1cc(C)c(-n2[nH]nnc2=S)c(C)c1,-43%,10%,?,-18%,-27%
CC(=O)CSc1nc2ccc(Nc3nc(N4CCOCC4)nc(N4CCOCC4)n3)cc2s1,13%,7%,?,-12%,?
COc1cc(=O)n(C)c2ccccc12,13µM*,-4%,5%,0%,-2%
CCc1cccc(NC(=O)CCc2nc3sc4c(c3c(=O)[nH]2)CCCC4)c1,/,/,8.2µM*,/,10µM*
O=C1CNC(=S)N1Cc1cccc(Cl)c1,-23%,/,0%,-1%,-19%
CCCNC(=O)C1CCCN(S(=O)(=O)c2ccc3c(c2)CC(C)N3C(=O)C2CC2)C1 (configuration not stated),-22%,/,?,-3%,?
c1ccc(-c2cn(C[C@H]3CC[C@@H]([C@@H]4CC[C@H](Cn5cc(-c6ccccc6)nn5)O4)O3)nn2)cc1,23%,/,26µM*,0%,?
O=C(Nc1ccccc1)N(Cc1c[nH]c2ccccc12)C1CCCCCC1,/,5%,12µM*,/,18µM*
COc1ccc(NC(=O)c2ccc([N+](=O)[O-])cc2[N+](=O)[O-])c(OC)c1,-16%,5%,-22%,-5%,-20%
CCN(CC)S(=O)(=O)c1ccc(N2CCCC2)c(NC(=O)Cc2ccc(OC)cc2)c1,29%,6%,?,-9%,21µM*
CC(Sc1nnc(Cc2cccs2)n1C1CCCCC1)C(=O)NCc1ccco1 (configuration not stated),?,-4%,15µM*,-5%,15µM*
CC(=O)Nc1cccc(-c2nnc(SCC(=O)N3CCCCC3)n2C)c1,3%,-4%,-17%,-10%,2%
Cc1ccc(-c2cc(-c3n[nH]c(=S)n3C)c3ccccc3n2)cc1,1.3µM*,8%,?,-14%,?
C#Cc1cccc(NC(=O)c2ccc(Cl)cc2Cl)c1,1%,/,-12%,2%,29µM*
CCOc1ccc(-c2cc(C(=O)Nc3ccc(C)c(NS(C)(=O)=O)c3)[nH]n2)c(C)c1,/,/,18µM*,/,?
O=S1(=O)CCC(NC(=S)N2CCCCCC2)C1 (configuration not stated),15%,-2%,9%,-2%,8%

# Screening data as filed in PubChem.
